Assay results taken from PubChem BioAssay (Tox21).
Inconclusive results are not listed. The source made the active and inactive calls. Unless noted, calls come from the whole dose curve; as a rule, active = well fitted curve in the direction sought with a large enough effect in the repeat runs; inconclusive = weak or mixed curves; inactive = no such curve, though single readings can be large; an effect the other way counts as inactive or inconclusive.

Key:
[1] = qHTS assay to identify small molecule antagonists of the glucocorticoid receptor (GR) signaling pathway - cell viability counter screen (AID 720693); note: nearly all actives have a fitted effect of over 55% in size
[2] = qHTS assay for identifying genotoxic compounds that show differential cytotoxicity against isogenic chicken DT40 cell lines with known DNA damage response pathways - Rev3 mutant cell line (AID 743014); note: nearly all actives have a fitted effect of over 55% in size; note: potency is the fitted concentration of half-maximal effect
[3] = qHTS assay for identifying genotoxic compounds that show differential cytotoxicity against isogenic chicken DT40 cell lines with known DNA damage response pathways - Rad54/Ku70 mutant cell line (AID 743015); note: nearly all actives have a fitted effect of over 60% in size; note: potency is the fitted concentration of half-maximal effect
[4] = qHTS assay to identify small molecule antagonists of the androgen receptor (AR) signaling pathway - cell viability counter screen (AID 743033; note: nearly all actives have a fitted effect of over 45% in size)
[5] = qHTS assay to identify small molecule antagonists of the androgen receptor (AR) signaling pathway using the MDA cell line - cell viability counter screen (AID 743041; note: nearly all actives have a fitted effect of over 45% in size)
Outline: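 Viability read by CellTiter-Fluor fluorescence in the same wells as the antagonist screen, added after 15.5 h of a 16 h, 37C exposure. Human breast carcinoma MDA-kb2 AR-luc cells, compounds co-dosed with agonist R1881.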

[6] = qHTS assay to identify small molecule antagonists of the thyroid receptor (TR) signaling pathway - cell viability counter screen (AID 743064); note: nearly all actives have a fitted effect of over 50% in size
Outline: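 Rat GH3 pituitary tumor cells stably expressing two TR response elements driving luciferase were plated, rested 4 h, then dosed with library compounds and T3 (1 nM final). After 23.5 h at 37 °C, CellTiter-Fluor was added for 30 min and fluorescence recorded.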

[7] = target: Androgen receptor (Homo sapiens) (UniProt P10275); test: qHTS assay to identify small molecule antagonists of the androgen receptor (AR) signaling pathway (AID 743035; active = well fitted inhibition curve with a large enough effect in the signal ratio in the repeat runs, not every such curve was filed as active; the % refers to the signal ratio)
Sequence of Androgen receptor (Homo sapiens) (P10275 whole entry, looked up): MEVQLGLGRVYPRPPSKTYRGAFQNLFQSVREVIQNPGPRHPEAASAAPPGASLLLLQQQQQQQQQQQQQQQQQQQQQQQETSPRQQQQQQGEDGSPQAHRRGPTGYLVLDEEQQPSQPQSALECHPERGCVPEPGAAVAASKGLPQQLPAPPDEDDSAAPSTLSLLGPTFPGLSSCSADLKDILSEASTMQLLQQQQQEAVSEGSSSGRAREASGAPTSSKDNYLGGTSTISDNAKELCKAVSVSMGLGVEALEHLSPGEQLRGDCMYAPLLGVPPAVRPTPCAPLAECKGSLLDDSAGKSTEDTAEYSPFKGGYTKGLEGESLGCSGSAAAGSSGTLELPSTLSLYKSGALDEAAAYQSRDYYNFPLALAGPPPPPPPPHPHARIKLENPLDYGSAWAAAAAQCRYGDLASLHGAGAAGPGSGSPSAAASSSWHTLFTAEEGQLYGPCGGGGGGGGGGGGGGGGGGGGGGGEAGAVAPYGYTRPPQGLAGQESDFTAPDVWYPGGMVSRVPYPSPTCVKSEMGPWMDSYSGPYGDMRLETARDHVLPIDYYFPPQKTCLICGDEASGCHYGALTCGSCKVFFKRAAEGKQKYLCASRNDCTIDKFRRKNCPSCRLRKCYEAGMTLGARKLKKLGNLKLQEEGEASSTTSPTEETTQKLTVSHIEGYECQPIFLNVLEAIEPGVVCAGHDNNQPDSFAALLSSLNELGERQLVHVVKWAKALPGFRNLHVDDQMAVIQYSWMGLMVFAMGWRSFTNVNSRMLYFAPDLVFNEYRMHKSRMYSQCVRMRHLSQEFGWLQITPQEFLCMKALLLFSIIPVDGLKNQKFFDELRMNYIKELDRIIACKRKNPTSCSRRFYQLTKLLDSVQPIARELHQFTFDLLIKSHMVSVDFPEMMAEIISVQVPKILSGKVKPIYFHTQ
Outline: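 Antagonist mode: AR-bla HEK293 cells co-treated with test compounds and agonist R1881 for 16 h at 37C, 5% CO2. Beta-lactamase activity read as FRET fluorescence after 2 h room-temperature substrate loading.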

[8] = target: Androgen receptor (Homo sapiens) (UniProt P10275); test: qHTS assay to identify small molecule agonists of the androgen receptor (AR) signaling pathway using the MDA cell line (AID 743040; note: nearly all actives have a fitted effect of over 20% in size)
Outline: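 Luciferase agonist assay: 16 h compound exposure at 37C without CO2 in MDA-kb2 AR-luc cells, whose MMTV promoter responds to both AR and GR. Luminescence measured after 30 min room-temperature incubation with ONE-Glo.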

[9] = target: Androgen receptor (Homo sapiens) (UniProt P10275); test: qHTS assay to identify small molecule antagonists of the androgen receptor (AR) signaling pathway using the MDA cell line (AID 743042; note: nearly all actives have a fitted effect of over 55% in size)
Outline: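 Antagonist mode: compounds plus R1881 agonist added to MDA-kb2 AR-luc cells, incubated 16 h at 37C. Luciferase reporter luminescence quantified, with multiplexed CellTiter-Fluor readout for cell viability.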

[10] = qHTS assay for identifying genotoxic compounds that show differential cytotoxicity against isogenic chicken DT40 cell lines with known DNA damage response pathways - wild type cell line (AID 743012); note: nearly all actives have a fitted effect of over 60% in size
Outline: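 Viability by ATP luminescence (CellTiter-Glo, 30 min RT) after 40 h compound treatment at 37 C/5% CO2, using 300 parental DNA repair-proficient DT40 cells per well.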
% is set by controls: 0 for no effect and ±100 for the full control effect.

CCCCCC1Nc2cc(C(F)(F)F)c(S(N)(=O)=O)cc2S(=O)(=O)N1 (configuration not stated)
inactive: Potency [1] | Potency [2] | Potency [3] | outcome [4] | outcome [5] | Potency [6]

CN(C)CCCNCCC#N
inactive: Potency [1] | Potency [2] | Potency [3] | outcome [4] | outcome [5] | Potency [6]

CC(C)C(=O)c1ccccc1
inactive: Potency [1] | Potency [2] | Potency [3] | outcome [4] | outcome [5] | Potency [6]

CCN(CCC#N)c1ccccc1
inactive: Potency [1] | Potency [2] | Potency [3] | outcome [4] | outcome [5] | Potency [6]

CCC(C)(CCC(C)C)C(=O)[O-].CCC(C)(CCC(C)C)C(=O)[O-].[Zn+2] (configuration not stated)
inactive: Potency [1] | Potency [2] | Potency [3] | outcome [4] | outcome [5] | Potency [6]

CO[Si](CCCS)(OC)OC
inactive: Potency [1] | Potency [2] | Potency [3] | outcome [4] | outcome [5] | Potency [6]

CC(=O)N(CC(O)CO)c1c(I)c(C(=O)NCC(O)CO)c(I)c(C(=O)NCC(O)CO)c1I (configuration not stated)
inactive: Potency [1] | Potency [2] | Potency [3] | outcome [4] | outcome [5] | Potency [6]

CC(=O)c1ccc(OCC(=O)N2CCCCC2)cc1
inactive: Potency [1] | Potency [2] | Potency [3] | outcome [4] | outcome [5] | Potency [6]

CCOC(=O)CC(CC(=O)OCC)(OC(C)=O)C(=O)OCC
inactive: Potency [1] | Potency [2] | Potency [3] | outcome [4] | outcome [5] | Potency [6]

Cc1cc(C)cc([N+](=O)[O-])c1
inactive: Potency [1] | Potency [2] | Potency [3] | outcome [4] | outcome [5] | Potency [6]

CCOC(=O)C(C)(C)C
inactive: Potency [1] | Potency [2] | Potency [3] | outcome [4] | outcome [5] | Potency [6]

FC(F)(F)c1ccc(Cl)cc1Cl
inactive: Potency [1] | Potency [2] | Potency [3] | outcome [4] | outcome [5]

CCCCOC(=O)C(=O)OCCCC
inactive: Potency [1] | Potency [2] | Potency [3] | outcome [4] | outcome [5] | Potency [6]

O=C1c2ccccc2-c2ccccc21
inactive: Potency [1] | Potency [2] | Potency [3] | Potency [7] | outcome [8] | outcome [5] | outcome [9] | Potency [6]

CC(Cl)COP(=O)(OCC(C)Cl)OCC(C)Cl (configuration not stated)
inactive: Potency [1] | outcome [4] | outcome [5] | Potency [6]
active: Potency [2] 54.2 µM

O=S(=O)(O)SSS(=O)(=O)O
inactive: Potency [1] | Potency [2] | Potency [3] | Potency [7] | outcome [8] | outcome [5] | outcome [9] | Potency [6]

C=CCOC(=O)c1ccc(C(=O)OCC=C)c(C(=O)OCC=C)c1
inactive: Potency [1] | outcome [5] | Potency [6]

C[C@@H]1C[C@H]2[C@@H]3C[C@H](F)C4=CC(=O)C=C[C@]4(C)[C@@]3(F)[C@@H](O)C[C@]2(C)[C@@]1(O)C(=O)CO
inactive: Potency [1] | outcome [5] | Potency [6]

O=C(Oc1ccccc1C(=O)O)c1ccccc1O
inactive: Potency [1] | Potency [3] | outcome [4] | outcome [5] | Potency [6]

CCCCCC(=O)OCC
inactive: Potency [1] | Potency [2] | Potency [3] | outcome [5] | Potency [6]

Oc1ccccc1Cc1ccccc1O
inactive: Potency [1] | Potency [2] | outcome [4] | outcome [5] | Potency [6]

C=C(C)[C@@H]1CC[C@@H](C)C[C@@H]1O
inactive: Potency [1] | Potency [2] | Potency [3] | outcome [5] | Potency [6]

CN[C@@H]1[C@@H](O)[C@@H](O[C@@H]2[C@H](O)[C@H](O[C@H]3OC(CN)=CC[C@H]3N)[C@@H](N)C[C@H]2N)OCC1(C)O (some centres not stated)
inactive: Potency [10] | Potency [2] | Potency [3] | outcome [4] | outcome [5] | Potency [6]

CCN(Cc1cccc(S(=O)(=O)O)c1)c1ccccc1
inactive: Potency [1] | Potency [3] | outcome [4] | outcome [5] | Potency [6]

CCCCCCCCCCCCC1CO1 (configuration not stated)
inactive: Potency [1] | outcome [4] | outcome [5] | Potency [6]

CCOc1ccc(NC(=O)OC(C)C)cc1OCC
inactive: Potency [1] | outcome [4] | outcome [5] | Potency [6]
active: Potency [2] 61.1 µM

CCC1COC(=O)O1 (configuration not stated)
inactive: Potency [1] | Potency [2] | Potency [3] | outcome [5] | Potency [6]

CCCC(C)CC (configuration not stated)
inactive: Potency [1] | Potency [2] | Potency [3] | outcome [5] | Potency [6]

CC(C)SCc1ccco1
inactive: Potency [10] | Potency [2] | Potency [3] | outcome [4] | outcome [5]

CCNC(=O)/C=C/c1cccc(Br)c1
inactive: Potency [1] | Potency [2] | Potency [3] | outcome [8] | outcome [5] | Potency [6]

CCOC(=O)CCCCCCCCC(=O)OCC
inactive: Potency [1] | outcome [4] | outcome [5] | Potency [6]
active: Potency [2] 61.1 µM

CC(=O)OCC(=O)[C@@]1(O)[C@H](OC(C)=O)C[C@H]2[C@@H]3CCC4=CC(=O)C=C[C@]4(C)[C@@]3(F)[C@@H](O)C[C@@]21C
inactive: Potency [1] | outcome [4] | outcome [5] | Potency [6]

C=CCOc1c(Br)cc(Br)cc1Br
inactive: Potency [1] | Potency [2] | Potency [3] | outcome [5] | Potency [6]

CC(C)(C)c1ccc(C=O)cc1
inactive: Potency [10] | Potency [2] | Potency [3] | outcome [4] | outcome [5] | Potency [6]

CC(C)COC(=O)COc1ccc(Cl)cc1Cl
inactive: Potency [1] | outcome [4] | Potency [7] | outcome [8] | outcome [5] | outcome [9] | Potency [6]

COc1ccc(OC)c(NC(=O)CC(C)=O)c1
inactive: Potency [1] | Potency [3] | outcome [4] | outcome [5] | Potency [6]

Nc1ccc(/C=C/c2ccc(N)cc2S(=O)(=O)O)c(S(=O)(=O)O)c1
inactive: Potency [1] | outcome [5] | Potency [6]

CC(=O)OC(C)c1ccccc1 (configuration not stated)
inactive: Potency [1] | Potency [2] | Potency [3] | outcome [5] | Potency [6]

Cc1oc(=O)oc1CN1CCN(c2cc3c(cc2F)c(=O)c(C(=O)O)c2n3C(C)S2)CC1 (configuration not stated)
inactive: Potency [1] | outcome [4] | outcome [5]

CCCCC(CC)C(=O)OC(C)C (configuration not stated)
inactive: Potency [10] | Potency [2] | Potency [3] | outcome [5] | Potency [6]

O=CO
inactive: viability change, negative = cytotoxic [1] -3.59% [at 7.04 µM] | activity change, negative = cytotoxicity [4] -5.92% [at 7.04 µM] | viability change, negative = cytotoxic [5] -3.77% [at 8.47 µM] | activity change, negative = cytotoxic [6] -0.961% [at 8.44 µM]

c1ccc(CNc2ncnc3nc[nH]c23)cc1
inactive: Potency [1] | outcome [4] | outcome [5] | Potency [6]
active: Potency [3] 48.6 µM

Cc1cc(O)c2c(c1)C(=O)c1cccc(O)c1C2=O
inactive: Potency [10] | outcome [4] | outcome [5] | Potency [6]
active: Potency [3] 26.7 µM

OCCCCCCCl
inactive: Potency [1] | Potency [2] | Potency [3] | outcome [5] | Potency [6]

CC(C)COC(=O)/C=C/c1ccccc1
inactive: Potency [1] | Potency [2] | outcome [4] | outcome [5] | Potency [6]

NC(=O)C1(N2CCCCC2)CCN(CCCC(=O)c2ccc(F)cc2)CC1
inactive: Potency [1] | outcome [4] | outcome [5] | Potency [6]

CCOC(=O)OCC/C(SC(=O)OCC)=C(\C)N(C=O)Cc1cnc(C)nc1N
inactive: Potency [10] | Potency [2] | Potency [3] | outcome [4] | outcome [5] | Potency [6]

C[C@H]1O[C@H](O[C@H]2[C@H](O)[C@@H](O)[C@@H](O[C@H]3[C@H](O)[C@@H](O)[C@H](O)O[C@@H]3CO)O[C@@H]2CO)[C@H](O)[C@@H](O)[C@@H]1N[C@H]1C=C(CO)[C@@H](O)[C@H](O)[C@H]1O
inactive: Potency [10] | Potency [2] | Potency [3] | outcome [5] | Potency [6]

C1CCN2C[C@@H]3C[C@@H](CN4CCCC[C@@H]34)[C@H]2C1
inactive: Potency [2] | Potency [3] | outcome [4] | outcome [5] | Potency [6]
